# Target: T1, MoHTR1 (Magnaporthe oryzae, UniProt Q2KEJ2 20-198)
# T1 sequence: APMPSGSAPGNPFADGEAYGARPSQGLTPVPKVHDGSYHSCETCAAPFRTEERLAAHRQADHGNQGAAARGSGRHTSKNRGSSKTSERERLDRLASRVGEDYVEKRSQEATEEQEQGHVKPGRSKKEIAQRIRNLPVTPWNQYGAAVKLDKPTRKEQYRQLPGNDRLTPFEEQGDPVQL
# Assay: array; high values mean tight binding
# Settings: protein: recombinant; tags: DsRed; 6xHis (pET-32a vector); dsDNA, one strand shown
row,Sequence,binding signal [a.u.]
1,CCTCCACC,23900
2,CTTCAATC,21100
3,CAATCTTC,27900
4,AACTCTCC,21600
5,CAATCTCC,20800
6,CCACCTCC,24000
7,CCGCCACC,13400
8,CCATACAC,14100
9,CATACTCC,19100
10,CCTCAATC,19700
11,CAATCCTC,20100
12,TCCAATCC,22900
13,CTCAACTC,24700
14,CTAACTCC,22500
15,AACTCCTC,22100
16,TCTCAATC,24100
17,CTCATACC,25600
18,CTCTAATC,21800
19,CCAACTCC,20800
20,TCAATCTC,23900
21,CTCCAACC,14800
22,CCTCCTCC,21700

# Target: T2, MoHTR2 (Magnaporthe oryzae, UniProt G5EHQ6 19-110)
# T2 sequence: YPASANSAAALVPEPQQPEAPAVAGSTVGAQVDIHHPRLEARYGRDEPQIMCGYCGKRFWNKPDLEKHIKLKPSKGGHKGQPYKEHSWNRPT
# Assay: array; high values mean tight binding
# Settings: protein: recombinant; tags: DsRed; 6xHis (pET-32a vector); dsDNA, one strand shown
row,Sequence,binding signal [a.u.]
1,CCTCCACC,11600
2,CATACCTC,8490
3,CCACCTCC,11800
4,CCTCCGCC,9500
5,CCGCCTCC,8800
6,CCTCCTCC,10800
